“And” between values parts separate entries of the source, which are not always exact repeats. Equal values may be shown once. The whole screen tested about 430,000 compounds, of which about 2,600 (0.6%) were called active. Rule as the data show it: active = inhibition mostly above about 37% (no sharp cut-off); inactive = mostly below about 20%. For the sample, actives were picked, then their nearest neighbours and some compounds at random.
tested on: PriA–SSB C-terminal tail interaction (Klebsiella pneumoniae); assay: inhibitors of Klebsiella pneumoniae PriA binding to SSB C-terminal tail, primary screen, biochemical, AlphaScreen (AID 1272365); conditions: AlphaScreen SSBct-PriA binding, biotinylated peptide; at 33 µM, stronger effect = higher value;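 also: plate controls were negative control peptide for no effect and reference peptide for full effect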

Question: Which inhibition does the source give for O=C(NCc1ccco1)C(=O)Nc1c2c(nn1-c1ccc(F)cc1)CSC2 here?
Answer: -7% (inactive)

Question: With CCCCN(C1CCS(=O)(=O)C1)S(C)(=O)=O (stereo not drawn) as the compound, how does the inhibition read?
Answer: 10% (inactive)

Question: Which inhibition does the source give for O=C(Nc1ccccc1-c1ccc(=O)[nH]n1)c1ccncc1 here?
Answer: -12% (inactive)

Question: Which inhibition does the source give for O=C(NCc1cccs1)NCc1cccnc1-c1ccsc1 here?
Answer: -6% (inactive)

Question: O=C(COc1ccccc1)N1CCN(c2ccc(-c3ccco3)nn2)CC1 was tested. Which inhibition did it give?
Answer: -12% (inactive)

Question: CSc1cccc(-c2nnc(NC(=O)c3ccc(Cl)s3)o2)c1 was tested. Which inhibition did it give?
Answer: 11% (inactive) and 4% (inactive)

Question: How did the inhibition turn out when COC1(CNC(=O)C2CCN(S(C)(=O)=O)CC2)CCSC1 (stereo not drawn) was run?
Answer: -5% (inactive)

Question: How did the inhibition turn out when COc1ncc(Br)c2ncccc12 was run?
Answer: -7% (inactive)

Question: How did the inhibition turn out when Cc1cccc(OCCNC(=S)NC(=O)c2cccnc2)c1 was run?
Answer: 1.76% (inactive)

Question: With Cn1cccc1-c1noc(CNC(=O)c2n[nH]c(=O)c3ccccc23)n1 as the compound, how does the inhibition read?
Answer: -3% (inactive)

Question: CCCCOCCCn1c(NS(=O)(=O)c2ccc3ccccc3c2)c(S(=O)(=O)c2ccc(C)cc2)c2nc3ccccc3nc21 was tested. Which inhibition did it give?
Answer: 59.9% (active)

Question: With COc1cccc(NC(=O)c2nn(-c3ccc(OC)cc3OC)c(=O)c3ccccc23)c1 as the compound, how does the inhibition read?
Answer: -7.71% (inactive)

Question: With O=C(Nc1nc(-c2cc([N+](=O)[O-])cs2)cs1)C1CC1 as the compound, how does the inhibition read?
Answer: 16% (inactive)

Question: Which inhibition does the source give for CCN(c1ccc(NC(=O)COC(=O)CCc2nc3ccccc3n2-c2ccccc2)cc1)C(C)C here?
Answer: 55.2% (active)

Question: How did the inhibition turn out when C(#Cc1ccc2noc(-c3ccccc3)c2c1)c1ccccc1 was run?
Answer: -6% (inactive)

Question: How did the inhibition turn out when COc1ccc(NC(=O)Nc2ccc(N3CCOCC3)cc2)cc1 was run?
Answer: -16% (inactive)

Question: CC(C)Oc1ccc(C(=O)Nc2cc(=O)n(C)c(=O)n2C)cc1 was tested. Which inhibition did it give?
Answer: -9.4% (inactive)

Question: With CS(=O)(=O)N1CCC(CNC(=O)c2nc3ccccc3s2)CC1 as the compound, how does the inhibition read?
Answer: -21% (inactive)

Question: Which inhibition does the source give for Cc1nc(N2CCCC2)nc(C)c1NC(=O)c1cccc(Cl)c1 here?
Answer: -6% (inactive)

Question: How did the inhibition turn out when COc1ccc(C(=O)Nc2ccc(S(C)(=O)=O)cc2)cc1 was run?
Answer: -8% (inactive)

Question: With COc1ccc(OCc2nc(-c3ccccn3)n[nH]2)cc1 as the compound, how does the inhibition read?
Answer: 101% (active)

Question: With Cc1cc(NC(=O)C(C)(C)Oc2ccc(Cl)cc2)n(-c2nc3c(c(=O)[nH]2)CCC3)n1 as the compound, how does the inhibition read?
Answer: -1% (inactive)

Question: How did the inhibition turn out when COC(=O)C1CCN(C(=O)C(=O)c2c[nH]c3ccccc23)CC1 was run?
Answer: 6% (inactive)

Question: With CC(=O)[C@@H](C(=O)N(C)C)n1cnc2c(cnn2-c2cccc(Cl)c2)c1=O as the compound, how does the inhibition read?
Answer: -12% (inactive)

Question: For O=C(c1cc2n(n1)CCCO2)N1CCN(Cc2cccnc2)CC1, which inhibition is on record?
Answer: -17% (inactive)

Question: With Cc1cc(C)c(C#N)c(SCCC(=O)NCCc2ccccc2)n1 as the compound, how does the inhibition read?
Answer: 0% (inactive)

Question: For COc1ccccc1C(CNC(=O)c1ccc2c(c1)OCO2)OC (stereo not drawn), which inhibition is on record?
Answer: -10% (inactive)

Question: With CCCN1CCCc2cc(CCNS(=O)(=O)Cc3cccc(C)c3)ccc21 as the compound, how does the inhibition read?
Answer: 73% (active)

Question: How did the inhibition turn out when COc1ccc(-c2nnc(NC(=O)c3ccc(SC)cc3)o2)cc1 was run?
Answer: -3% (inactive)

Question: With CCOC(=O)c1c(NC(=O)CSc2nnc(Cc3csc(N)n3)n2C)sc(C)c1C as the compound, how does the inhibition read?
Answer: -7% (inactive) and 53.5% (active)

Question: With CCOC(=O)c1ccc(NC(=O)c2cc(=O)[nH]cn2)cc1 as the compound, how does the inhibition read?
Answer: -18% (inactive)

Question: With Cc1ccc(Nc2cc(C)nc3c(C)ccc([N+](=O)[O-])c23)cc1 as the compound, how does the inhibition read?
Answer: 106% (active)

Question: For Cn1ccc(C(=O)Nc2ccc(F)cc2)n1, which inhibition is on record?
Answer: 8% (inactive)

Question: For CCCCc1ccc(Nc2c(C(=O)N3CCSCC3)cnc3nc(C)ccc23)cc1, which inhibition is on record?
Answer: -6% (inactive)

Question: For Cc1cc(C)cc(NC(=O)N2CCN(c3ccc4nnc(C5CC5)n4n3)CC2)c1, which inhibition is on record?
Answer: -16% (inactive)

Question: Which inhibition does the source give for CCOC(=O)c1c(NC(=O)c2c(F)cccc2F)sc2c1CCN(C(=O)OCC)C2 here?
Answer: -7% (inactive) and -12% (inactive)

Question: With COc1c2ccc(C(=O)NCC3CCCN3c3nc4ccccc4o3)cc2nn1C (stereo not drawn) as the compound, how does the inhibition read?
Answer: -11% (inactive)

Question: Which inhibition does the source give for Cc1nc2ccccc2c(=O)n1-c1ccc(F)c(NC(=O)c2ccccc2Cl)c1 here?
Answer: 3% (inactive)

Question: Which inhibition does the source give for CC(=O)OCC1OC(Oc2ccc(C(=O)/C=C/c3ccccc3)cc2)C(OC(C)=O)C(OC(C)=O)C1OC(C)=O (stereo not drawn) here?
Answer: 5% (inactive)

Question: Which inhibition does the source give for CC(C)Sc1ccc(C(=O)Nc2nc(-c3ccccn3)cs2)cc1 here?
Answer: 50.6% (inactive)

Question: With O=C(Nc1nc2c(s1)C(=O)NCCC2)c1ccc2noc(-c3ccccc3)c2c1 as the compound, how does the inhibition read?
Answer: -3% (inactive)

Question: COC(=O)Nc1nc(CC(=O)Nc2ccccc2OC)cs1 was tested. Which inhibition did it give?
Answer: -13% (inactive)

Question: Which inhibition does the source give for COCCCNC(=O)c1ccc2c(c1)ncn2-c1ccccc1OC here?
Answer: -10.8% (inactive)

Question: Which inhibition does the source give for COc1ccc(Cn2c(CO)cnc2SCC(=O)Nc2cccc3ccccc23)cc1 here?
Answer: 41% (active)

Question: Cn1nc2cc(Br)ccc2c1C(=O)N1CCc2ncncc2C1 was tested. Which inhibition did it give?
Answer: 1% (inactive)

Question: Cc1c(C(=O)O)cccc1-c1ccc(C=NNc2ccc(Br)cc2)o1 was tested. Which inhibition did it give?
Answer: 0.6% (inactive)

Question: How did the inhibition turn out when CCn1cc(NC(=O)N2CCc3ccccc32)c2ccccc21 was run?
Answer: 40% (active)

Question: Which inhibition does the source give for CCOc1ccc(S(=O)(=O)NCCCn2nc(-c3ccncc3)ccc2=O)cc1 here?
Answer: -20% (inactive)

Question: Which inhibition does the source give for O=C(O)C(NC(=O)c1ccc(Cl)cc1)=C(Cl)Cl here?
Answer: -6% (inactive)

Question: With O=C(c1ccc(-n2cccc2)cc1)N1CCC[C@H](Cc2nc(-c3ccsc3)no2)C1 as the compound, how does the inhibition read?
Answer: 31% (active)

Question: Which inhibition does the source give for NC(=O)c1ccccc1OCC#CCNS(=O)(=O)Cc1ccc(Cl)cc1 here?
Answer: -1% (inactive)

Question: With CS(=O)(=O)N1CCCC(C(=O)Nc2nc(-c3nc4ccccc4s3)cs2)C1 (stereo not drawn) as the compound, how does the inhibition read?
Answer: -20% (inactive)

Question: C=CC(=O)Nc1ccc(Nc2ccnc(Nc3ccc(N4CCN(C)CC4)cc3)n2)cc1 was tested. Which inhibition did it give?
Answer: 56.7% (active)

Question: How did the inhibition turn out when COc1cc(Nc2ccc(NS(=O)(=O)c3ccccc3Cl)cc2)nc(C)n1 was run?
Answer: 5% (inactive)

Question: For COc1ccc(S(=O)(=O)N2CCOCC2)cc1NC(=O)Cc1coc2cc(C)ccc12, which inhibition is on record?
Answer: -2.71% (inactive)

Question: OC(COc1ccc2c(c1)CCC2)CN1CCN(c2cccc(Cl)c2)CC1 (stereo not drawn) was tested. Which inhibition did it give?
Answer: -11% (inactive)

Question: With N#Cc1nc(-c2cccc3ccccc23)oc1N as the compound, how does the inhibition read?
Answer: -28.7% (inactive)

Question: Which inhibition does the source give for COc1ccc(NC(=O)Cn2ncn3nc(-c4ccc(F)cc4)cc3c2=O)cc1Cl here?
Answer: 6% (inactive)

Question: COc1cc(CO)ccc1OCC(=O)Nc1cccc2ccccc12 was tested. Which inhibition did it give?
Answer: -4.4% (inactive)

Question: With O=C(Nc1cnc(N2CCN(c3ccccc3)CC2)nc1)c1c(F)cccc1F as the compound, how does the inhibition read?
Answer: -6% (inactive)

Question: With O=C(Nc1nncs1)c1ccccn1 as the compound, how does the inhibition read?
Answer: 98% (active)

Question: For CCSc1ccccc1C(=O)N1CCN(c2ncnc3c2nnn3C)CC1, which inhibition is on record?
Answer: -12% (inactive)

Question: Which inhibition does the source give for Brc1ccc(CSc2nnc3ccc(-c4ccccn4)nn23)cc1 here?
Answer: -17% (inactive)

Question: For O=C(c1ccc(S(=O)(=O)NCc2cccnc2)o1)N1CCC(Cc2ccccc2)CC1, which inhibition is on record?
Answer: 5% (inactive)

Question: How did the inhibition turn out when C=CCNC(=S)NN=C(C)c1cc(OC)c(OC)c(OC)c1 was run?
Answer: -5.43% (inactive)

Question: Which inhibition does the source give for O=C(Cn1c(C2CC2)nc2c(cnn2-c2ccccc2)c1=O)Nc1cccc(Cl)c1 here?
Answer: 2% (inactive)

Question: For Cc1cccc(-n2cnc(C(=O)NNC(=S)Nc3ccccc3)c2)n1, which inhibition is on record?
Answer: 66.5% (active)

Question: CCOc1ccc(-c2ccc(=O)n(CC(=O)N3CCOCC3)n2)cc1 was tested. Which inhibition did it give?
Answer: -1% (inactive)

Question: How did the inhibition turn out when Cc1c(CCOC(=O)C23CC4CC(CC(C)(C4)C2)C3)sc[n+]1Cc1ccc([N+](=O)[O-])cc1 was run?
Answer: 39% (active)

Question: Which inhibition does the source give for CCc1ccc(Nc2ccc([N+](=O)[O-])c3nonc23)cc1 here?
Answer: 79.3% (active)

Question: O=C(Oc1cccc(Oc2ccccc2)c1)N1CCCCC1 was tested. Which inhibition did it give?
Answer: -33% (inactive)

Question: With Cc1ccccc1OCCC(=O)Nc1c(C)n(C)n(-c2ccccc2)c1=O as the compound, how does the inhibition read?
Answer: -12.4% (inactive)

Question: Cc1nc(-c2cccs2)sc1CNC(=O)c1ccc(=O)[nH]c1 was tested. Which inhibition did it give?
Answer: 5% (inactive)

Question: With COc1cc(OC)c2ccc(=O)oc2c1C(CCN1CCN(c2ccccc2)CC1)c1ccc2c(c1)OCO2 (stereo not drawn) as the compound, how does the inhibition read?
Answer: 41.6% (active)

Question: CC(=O)N1N=C(c2ccncc2)OC1(Cc1ccccc1)Cc1ccccc1 was tested. Which inhibition did it give?
Answer: -8.22% (inactive)

Question: For O=C(Cc1cc(-c2ccc3c(c2)OCO3)on1)Nc1ccc(OC(F)(F)F)cc1, which inhibition is on record?
Answer: 1% (inactive)

Question: O=C(Nc1nnc(C2CCCO2)o1)c1cc2ccccc2oc1=O (stereo not drawn) was tested. Which inhibition did it give?
Answer: 4% (inactive)

Question: With Cc1cc(=O)[nH]c(-n2nc(C)c(CCC(=O)Nc3ccc(Cl)cc3)c2C)n1 as the compound, how does the inhibition read?
Answer: -4% (inactive)

Question: With COc1cc(NC(=O)NCCc2ccc3c(c2)CCCN3C)cc(OC)c1 as the compound, how does the inhibition read?
Answer: 63% (active)

Question: How did the inhibition turn out when CC1CN(S(=O)(=O)c2ccc(C(=O)N(CCN(C)C)c3nc4cc5c(cc4s3)OCCO5)cc2)CC(C)O1 (stereo not drawn) was run?
Answer: 15% (inactive)

Question: How did the inhibition turn out when COc1ccc(C(=O)CSc2nccn(-c3ccc(C)cc3)c2=O)cc1 was run?
Answer: 8% (inactive)

Question: For CC1(C)N=C(c2ccccn2)C(C)(C)N1O, which inhibition is on record?
Answer: -5.91% (inactive)

Question: How did the inhibition turn out when CCc1ccccc1NC(=O)NCCOc1ccc2nnc(-c3cccc(F)c3)n2n1 was run?
Answer: -4% (inactive)

Question: How did the inhibition turn out when COCCN1CCCc2ccc(NC(=O)c3cccc(OC)c3)cc21 was run?
Answer: 53% (inactive)

Question: Which inhibition does the source give for O=C(CSc1ncc(-c2cccc(Br)c2)o1)NCc1ccc2c(c1)OCO2 here?
Answer: -4% (inactive)

Question: Cc1cc(OC2CN(C(=O)C(C)(C)Oc3ccc(Cl)cc3)C2)cc(=O)n1C was tested. Which inhibition did it give?
Answer: -5% (inactive)

Question: How did the inhibition turn out when c1ccc(CN2CCC(N=C3NN=C(c4ccc5c(c4)OCCO5)CS3)CC2)cc1 was run?
Answer: 49.7% (active)

Question: With O=C1/C(=C/c2cccs2)Oc2c1ccc1c2CN(Cc2ccccn2)CO1 as the compound, how does the inhibition read?
Answer: 101% (active)

Question: Which inhibition does the source give for COc1ccc(S(=O)(=O)N2CCOCC2)cc1NC(=O)CSc1ncnc2ccccc12 here?
Answer: -9.78% (inactive)

Question: With O=C(Nc1ccc([N+](=O)[O-])cc1Br)C12CC3CC(CC(C3)C1)C2 as the compound, how does the inhibition read?
Answer: -8% (inactive)

Question: How did the inhibition turn out when COc1ccc(OC)c(Nc2nc(CC(=O)Nc3nc4ccccc4s3)cs2)c1 was run?
Answer: 38% (active)

Question: Which inhibition does the source give for CCn1nccc1C(=O)Nc1ccc(S(=O)(=O)NC23CC4CC(CC(C4)C2)C3)cc1 here?
Answer: -2.71% (inactive)

Question: Which inhibition does the source give for Oc1c(CN2CCOCC2)ccc(CN2CCOCC2)c1O here?
Answer: -7.99% (inactive)

Reference: PubChem BioAssay AID1272365 (Small Molecule Screening Facility, UW Madison, 2020)
